Compounds with a hit are over-represented: about 11% of the library has one in this group of screens.
AMA1 RON2 block = AMA1-RON2 (P. falciparum) interaction inhibition; AlphaScreen AMA1-biotinylated RON2 peptide binding; Potency, µM (top dose mostly 58.2 µM), without a hit: at the top dose activity change, negative = inhibition, usual class: inhibitors; 360,000 compounds, 0.2% hits;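 also: 0% = vehicle wells and -100% = peptide control; nearly all actives have a fitted effect of over 45% in size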
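AMA1 (3D7) with his tag at 25 nM final met compounds first, then biotinylated RON2 peptide at 25 nM; detection used donor plus acceptor beads, 10 µg/mL apiece, read by AlphaScreen after 30 min at room temperature.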
Pf growth 96h = P. falciparum growth inhibition at 96 hour, primary screen for plastid delayed-death inhibitors; 320,000 compounds, 6.9% hits; Potency, µM (top dose mostly 28.7 µM), for inactives: at the top dose activity change, negative = inhibition, hits mostly inhibitors; P. falciparum luciferase reporter growth, 96 h; AID 504834; also: % is scaled to controls: 0 for no effect and ±100 for the full control effect
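Two parasite generations (96 h, 37 C, 5% CO2) of compound exposure in infected erythrocytes (0.05% parasitemia, 2% hematocrit). Luciferase-reporter P. falciparum; decreased luminescence indicates inhibited growth, aimed at apicoplast-acting delayed death.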
HCV inh = inhibitors of hepatitis C virus infection; Huh7.5.1 HCVcc-Cre infection, luciferase reporter, 44 h; Potency, µM (doses to about 41.8 µM), inactives show at the highest dose activity change, negative = inhibition, hits mostly inhibitors; 340,000 compounds, 3.4% hits; AID 651820; also: % is scaled to controls: 0 for no effect and ±100 for the full control effect
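Infectious HCV cell culture screen: compound-treated cells (1,000/well, pre-plated 4 h) are infected with HCVcc-Cre at roughly 0.5 moi and grown 44 h. Infection is quantified by luciferase signal after 15 min substrate incubation at room temperature.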
AmpC inh detg = AmpC beta-lactamase inhibition with detergent present; P00811; AmpC hydrolysis of nitrocefin, absorbance 480 nm, 0.01% Triton; Potency, µM (top dose mostly 114 µM), without a hit: at the top dose activity change, negative = inhibition, hits mostly inhibitors; 370,000 compounds, 0.041% hits; AID 485294;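 also: 0% = no-compound wells and -100% = no-enzyme wells; nearly all actives have a fitted effect of over 25% in size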
Target sequence (P00811 whole entry, looked up): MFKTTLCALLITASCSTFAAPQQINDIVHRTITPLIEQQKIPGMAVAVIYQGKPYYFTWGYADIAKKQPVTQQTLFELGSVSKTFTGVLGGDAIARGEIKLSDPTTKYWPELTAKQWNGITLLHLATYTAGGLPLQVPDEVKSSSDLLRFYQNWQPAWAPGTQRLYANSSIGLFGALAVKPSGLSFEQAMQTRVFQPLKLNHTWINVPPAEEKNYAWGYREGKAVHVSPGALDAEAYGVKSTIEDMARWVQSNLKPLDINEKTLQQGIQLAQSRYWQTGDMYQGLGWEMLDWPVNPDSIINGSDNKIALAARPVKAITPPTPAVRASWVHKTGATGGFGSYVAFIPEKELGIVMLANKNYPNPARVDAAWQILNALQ
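20 mM phosphate pH 7.0 + 0.01% (detergent screen) or 0.0001% Triton X-100; 5.3 nM AmpC reagent; cpd preinc 15 min RT; nitrocefin (800 uM stock) to start; A480 q20 s × 4 min; Activity was normalised to no-enzyme and no-compound control wells.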
AmpC no deterg = blocks E. coli AmpC beta-lactamase in detergent-free assay; 330,000 compounds, 0.52% hits; AID 485341; Potency, µM (highest dose often 57.1 µM), for the others: at the top dose activity change, negative = inhibition, hits mostly inhibitors; P00811; AmpC nitrocefin hydrolysis, absorbance 480 nm, 0.0001% Triton;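 also: plate controls were no compound for no effect and no enzyme for full effect; nearly all actives have a fitted effect of over 20% in size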
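AmpC (5.3 nM in the dispensed reagent) in 20 mM phosphate pH 7.0 with 0.01% (detergent screen) or 0.0001% Triton X-100 was preincubated with compounds for 15 min at room temperature. Nitrocefin was then added from an 800 uM solution, and hydrolysis was followed at 480 nm.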
Pf growth 48h = P. falciparum growth inhibition at 48 hours (one generation) | P. falciparum luciferase growth in erythrocytes, 48 h | 310,000 compounds, 5.9% hits | Potency, µM (titrated, usually from 28.7 µM), inactives show at the top dose activity change, negative = inhibition, hits mostly inhibitors; also: % is scaled to controls: 0 for no effect and ±100 for the full control effect
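Read-out is firefly luciferase luminescence from an integrated reporter in P. falciparum, so falling signal marks reduced parasite growth. Infected erythrocytes were at 2% hematocrit and 0.1% parasitemia (final) in Albumax-supplemented RPMI 1640.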
HCV inh confirm = confirmation of hepatitis C virus inhibitors. shares compounds with HCV inh. HCVcc-Cre infectious virus cell assay, luciferase, inhibition. Potency, µM (series often up to 41.8 µM), without a hit: at the highest dose activity, negative = inhibition, most hits filed as inhibitors. 640 compounds, 78% hits; also: nearly all actives have a fitted effect of over 80% in size
HCV cytotox = counter-screen for HCV inhibitors: host cell cytotoxicity; shares compounds with HCV inh; HCV host cell line cytotoxicity counterscreen; Potency, µM (top dose mostly 41.8 µM), for the others: at the highest dose activity change, negative = cytotoxicity, most hits filed as inhibitors; 640 compounds, 22% hits; AID 720576;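 also: 44 h compound exposure; % is scaled to controls: 0 for no effect and ±100 for the full control effect; nearly all actives have a fitted effect of over 55% in size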
The depositor's hits bear a star; u = inconclusive; x = no result given; [ ] = another dose, or the depositor's remark. Calls follow the shape of the dose curve; as a rule, active = well fitted curve in the direction sought with a large enough effect; inconclusive = small, poorly fitted or top-dose-only effect, or another doubt; inactive = no such curve, though single readings can be large; an effect the other way counts as inactive or inconclusive. Potency is read from the fitted curve at half-maximal effect.

SMILES	AMA1 RON2 block	Pf growth 96h	HCV inh	AmpC inh detg	AmpC no deterg	Pf growth 48h	HCV inh confirm	HCV cytotox
Cn1c(=O)n(Cc2ccco2)c(=N)c2c3c(sc21)CCC3	-4%	x	u	3%	x	14%	x	x
Cn1c(SCC(=O)NCC2CCCO2)ncc(C(=O)Nc2ccccc2)c1=O (stereo not drawn)	-14%	u	5µM*	u	-4%	20%	9%	39%
COc1ccccc1C(=O)NC(=O)Nc1ccc(-n2nc(C(F)(F)F)cc2C(F)(F)F)cc1	x	x	x	-3%	x	x	x	x
CCOC(=O)C1CCCN(S(=O)(=O)c2ccc(S(=O)(=O)N(CC)CC)cc2)C1 (stereo not drawn)	2%	0%	0.89µM*	-5%	69%	-24%	0.7µM*	1.8µM*
O=C(NCC1CCCO1)c1cc2c([nH]c3ccccc32)c(-c2cccc(Br)c2)n1 (stereo not drawn)	7%	3.7µM*	2µM*	-2%	-24%	u	14µM*	37%
CN(CC(=O)NCCc1ccc(S(N)(=O)=O)cc1)Cc1ccc(Cl)cc1Cl	6%	-8%	7.1µM*	-7%	18%	-12%	8.9µM*	18µM*
CCCCc1nn2c(=O)cc(COC(=O)c3ccccc3C)nc2s1	x	x	x	19%	x	x	x	x
O=C(CN1C(=O)CC(c2ccco2)Sc2ccccc21)Nc1ccc(OC(F)(F)F)cc1 (stereo not drawn)	x	x	x	1%	x	x	x	x
O=C(Cn1c(SCCOc2ccccc2Cl)nc2ccccc21)N1CCOCC1	x	x	x	1%	x	x	x	x
CCC(CC)C(=O)Nc1nnc(SCc2cc(=O)n3cccc(C)c3n2)s1	x	x	x	1%	x	x	x	x
CCNc1nc(NCC)n2c(SC(C)C(=O)c3ccc(C)cc3)nnc2n1 (stereo not drawn)	-11%	u	u	-14%	-7%	u	x	x
CC(=O)N1CCCC1c1nc2ccccc2n1Cc1ccccc1C (stereo not drawn)	x	x	x	23%	x	x	x	x
CCN(CC)c1ccc(/C=N/NC(=O)c2ccoc2C)c(O)c1	57%	u	2.8µM*	-2%	-32%	1.3µM*	7µM*	7.9µM*
CCc1nn2cc(C(=O)c3ccccc3O)cnc2c1-c1ccc(F)cc1	u	u	u	-12%	-23%	u	11µM*	-10%
CCc1c(C)nc2ncnn2c1NCCc1ccc(Cl)cc1	8%	-17%	u	4%	-4%	u	7µM*	u
CCOC(=O)C1=C(CC)Nc2ccccc2N=C1NC(=O)c1oc2ccccc2c1C	-13%	u	u	15%	-4%	u	13µM*	2%
CCn1nnc(-c2ccccc2NC(=O)C(F)(F)F)n1	-2%	u	u	-15%	-11%	17%	u	-17%
NS(=O)(=O)c1ccc(N=Nc2ccc(O)c3ncccc23)cc1	-86%	u	3.5µM*	-6%	u	2.6µM*	7.9µM*	8.9µM*
O=C(OCCOc1cccc(Cl)c1)c1cc(S(=O)(=O)N2CCCCC2)ccc1N1CCOCC1	6%	13µM*	u	u	u	u	3.5µM*	6.3µM*
CC(NC(=O)c1ccc([N+](=O)[O-])cc1Cl)C1CC2CCC1C2 (stereo not drawn)	-3%	u	5%	2%	-19%	-26%	x	x
C=C1C(=O)O[C@@]23[C@H]1CC[C@@H](C)[C@@H]2CC[C@@]1(C)O[C@@H]31	10%	x	2.8µM*	x	0%	x	u	-12%
CCNC(=S)/N=C(\N)Nc1nc(C)c2cc(C)ccc2n1	36%	9%	3.2µM*	6%	30%	u	u	-29%
O=C(NCc1cccc(C(F)(F)F)c1)C1CCN(c2ncccn2)CC1	-13%	22%	-12%	u	1%	8%	x	x
Cc1cccc2c1-c1sc(C(=O)NCCCN3CCC(C)CC3)cc1CO2	3%	u	5µM*	-12%	46%	u	25µM*	-5%
COc1cc(CCC(O)CC(=O)CCc2ccccc2)ccc1O (stereo not drawn)	-13%	0%	1.1µM*	7%	-7%	33%	-23%	33%
Cc1cccc(CN2C(=O)N/C(=C/c3cc(C)n(-c4cc(C)ccn4)c3C)C2=O)c1	-16%	x	1.8µM*	-1%	34%	12µM*	16µM*	8%
COc1ccc(S(=O)(=O)N2CCN(Cc3nc4ccc(C)cc4o3)CC2)cc1Cl	x	x	x	1%	x	x	x	x
CCN(CC)C(=O)CC(c1ccc2c(c1)OCO2)c1c(O)cc(OC)cc1OC (stereo not drawn)	-12%	-11%	-20%[8.37 µM]	5%	-10%	u	x	x
CCOc1ccc(CNC(=O)CN2C(=O)CCn3nc(-c4cn(C)c5ccccc45)cc32)cc1OC	x	x	x	5%	x	x	x	x
